Source: PubChem BioAssay (NCI)
This is part of a sample that, as a whole, favours compounds with a hit. Of some 83,000 tested, about 20% had one in any assay.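 Negative percent growth values reflect cell death: -40 means 40% of the cells present at the start died, and -100 means all died.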 Values without a mark were called inactive. Activity calls are given as the source filed them. How the source made its calls: active means growth percent below 10; inactive means the rest.

Each compound was assayed on MDA-MB-468 breast (assay: NCI-60 one-dose screen, 48 h (100 = growth as untreated, 0 = no growth, -100 = all killed)). Conditions: 10 µM unless noted.
In the case of COc1cccc(-c2cc(C(=O)Nc3ccc(/C=C/c4ccc(OC5CCN(C)CC5)cc4)cc3)ccc2OC)c1, the growth is reported as -36.4% (active). With CC(=O)ON=C1C=CC(=C(C#N)c2ccccc2)C=C1 the growth was 19%. COc1ccc(Nc2ncc(C(N)=O)c(NCCCNC(=O)C3CCC3)n2)cc1 gave a growth of 33.1%. O=C(Nc1ccccc1)Nc1nc2ccc([N+](=O)[O-])cc2[nH]1 showed a growth of 22.1%. With C=C(C)[C@@H]1CC[C@]2(COP(=O)(OCC)OCC)CC[C@]3(C)[C@H](CC[C@@H]4[C@@]5(C)CC[C@H](OP(=O)(OCC)OCC)C(C)(C)[C@@H]5CC[C@]43C)[C@@H]12 the growth was 22.1%. With CC(C)NC(=O)OCc1c(COC(=O)NC(C)C)c(-c2ccc(Cl)cc2)n2c1CCC2 the growth was -8.97% (active). Nc1cc(-c2ccc(Cl)cc2)nn1-c1nc(-c2ccc(Br)cc2)cs1 showed a growth of 99.4%. With O=C(Nc1ccc(OS(=O)(=O)c2ccc(F)cc2)cc1)c1ccc(Cl)cc1 the growth was 98%. In the case of COC(=O)/C=C1\S/C(=N\NC(=O)c2cc3ccc2/C=C\c2ccc(cc2)/C=C\3)N(c2ccccc2)C1=O, the growth is reported as -0.388% (active). O=C(N/N=C/c1c(Cl)cccc1Cl)c1cccc(Nc2ccnc(C(F)(F)F)c2)c1 gave a growth of 67.6%. With N#Cc1ccc(NC(=O)c2ccc3cccnc3c2O)cc1 the growth was 1.27% (active). For CN(C[C@H]1Cc2c(cccc2N2CCN(c3ncccn3)CC2)CN1)[C@H]1CCCc2cccnc21, the growth was 37.6%. Cc1cc(C)on1 gave a growth of 98.5%. COc1cc(-c2nc(-c3nnc(-c4cccnc4)o3)c3ccccn23)cc(OC)c1OC was tested, and the growth was 104%. With O=C1NC(=O)c2c1c1c3ccccc3ccc1c1[nH]c3ccccc3c21 the growth was 7.32% (active). In the case of NNc1cccc(/C=C/c2ccccc2)cc1=O, the growth is reported as 38.3%. Cc1c(C(N)=O)sc2ncn(CC(=O)NN=C3CCCCC3)c(=O)c12 showed a growth of 109%. For Sc1cccc2cccnc12, the growth was 30%. Cc1ccc(-c2nc(/C=C3/C(=O)Nc4ccc(F)cc43)c3ccccn23)cc1 was tested, and the growth was 77.3%. With O=[N+]([O-])/C(=C/c1ccccc1)c1ccccc1 the growth was 99%. Work on COc1ccc2nc3cc(Cl)ccc3c(NCCNCC(C)O)c2c1 (stereo not given) yielded a growth of 38.6%. With O=C1c2cc3c(cc2-c2c1c1ccc(Cl)cc1c(=O)n2CCCn1ccnc1)OCO3 the growth was -47.9% (active). COc1ccc2c(c1)C(=O)/C(=C/c1ccc(O)cc1)O2 was tested, and the growth was -28.5% (active). C=CCn1c(SCC(=O)Nc2ccc(C(=O)/C=C/c3ccc(Cl)cc3)cc2)nnc1-c1ccc(Cl)cc1 was tested, and the growth was 89%. In the case of CCOc1ccc(-c2nc3ccc(-c4nc5ccc(N6CCN(C)CC6)cc5[nH]4)cc3[nH]2)cc1OCC, the growth is reported as -44.5% (active). Work on C=C(C)[C@@H]1CC[C@]2(COC(=O)c3ccccc3C(=O)O)CC[C@]3(C)[C@H](CC[C@@H]4[C@@]5(C)CCCNC(C)(C)[C@@H]5CC[C@]43C)[C@@H]12 yielded a growth of 52%. Compound COc1cc(Cc2cc(OC)c(O)c(OC)c2)cc(OC)c1O has a growth of 65.2%. With Cc1ncc(C(=O)Nc2ccc(CN3CCN(C)CC3)c(C(F)(F)F)c2)cc1C#Cc1cncc2ncccc12 the growth was 99.3%. Compound O=C(CNc1nnc(-c2cccnc2SCc2ccccc2)s1)Nc1nc(Cl)cc(Cl)n1 has a growth of 112%. CC(=O)OCCCCCCn1c2ccccc2c2c3c(c4c5ccccc5n(C)c4c21)C(=O)N(O)C3=O showed a growth of 90.4%. For CCCCC1CCCCN1C(=O)OCC (stereo not given), the growth was 114%. CN(Cc1ccccc1)Cc1ccc([N+](=O)[O-])cc1I gave a growth of 93.3%. In the case of CC(=O)Nc1ccc2c(c1)Cc1c(F)cccc1-2, the growth is reported as 8.46% (active). CC(=O)c1c(O)cc2c3c1OC(C)(C)C1CCC(C)(CC31)O2 (stereo not given) gave a growth of 85.9%. In the case of O=C(Nc1ccc(Cl)cc1F)c1cc(F)ccc1O, the growth is reported as 3.61% (active). CCCCCCCC/C=C/CCCCCCCC1=NC(C)(C)CN1C(C)C was tested, and the growth was -70.1% (active). For CCOCC(=O)C(C#N)c1ccc(Cl)c(Cl)c1 (stereo not given), the growth was 90.9%. Work on COc1cccc(NC(=O)Cn2cc3c(=O)oc4ccccc4c3n2)c1 yielded a growth of 101%. In the case of COc1cc(N2C(=O)[C@H](c3ccccc3)C2c2ccc(SC)cc2)cc(OC)c1OC (stereo not given in full), the growth is reported as -9.99% (active). COc1ccccc1S(=O)(=O)Nc1ccc2c3c(cc(-c4ccoc4)nc13)C(=O)N2C gave a growth of 39.7%.
